Screens deposited in PubChem BioAssay by National Center for Advancing Translational Sciences (NCATS).
The list is not random: actives were taken first. Their share in the collection is about 19%.
IL1B secr inh = qHTS for Inhibitors of Inflammasome Signaling: IL-1-beta AlphaLISA Primary Screen; actives 4.7% (n = 360,000); THP-1 LPS/ATP IL-1B secretion, AlphaLISA, 16 h; hits give low values; activity change, % at 57.5 µM; in the data active means activity change below about -50%; inconclusive means mostly about -30% to -49%
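Secreted IL-1B measured by AlphaLISA bead assay after 16 h compound exposure of THP-1 cells; compounds (final up to 57.5 uM) added 1 h before LPS (250 ng/mL) and ATP (1.25 mM) stimulation; lower signal means less secretion.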
TDP1 cell noCPT = qHTS for Inhibitors of human tyrosyl-DNA phosphodiesterase 1 (TDP1): qHTS in cells in absence of CPT. DT40 Tdp1-/- hTDP1 cells, no CPT, ATP luminescence, 48 h. Potency, µM (top dose mostly 46.2 µM), usual class: inhibitors. actives 15% (n = 420,000). AID 686978, 2013; further: nearly all actives have a fitted effect of over 55% in size
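Camptothecin absent (DMSO only). Human TDP1-complemented DT40 knockout cells, 400 cells/well, 37 °C for minimum 48 hr; ATP measured via CellTiter-Glo, 30 min dark incubation, luminescence.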
HT1080-NT tox = qHTS for induction of synthetic lethality in tumor cells producing 2HG: qHTS for the HT-1080-NT fibrosarcoma cell line; Potency, µM (top dose mostly 46.1 µM), usual class: cytotoxic; actives 1.6% (n = 360,000); HT-1080-NT fibrosarcoma viability, CellTiter-Glo ATP luminescence, 48 h; AID 686970, 2013;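 further: NT is the 2HG producing partner of a matched IDH1 knockdown line; nearly all actives have a fitted effect of over 55% in size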
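Fibrosarcoma NT cells, 750 per well in 5% FBS RPMI, were exposed to compound for 48 hours. Viability: CellTiter-Glo luminescence.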
TDP1 cell CPT = qHTS for Inhibitors of human tyrosyl-DNA phosphodiesterase 1 (TDP1): qHTS in cells in presence of CPT | chicken DT40 Tdp1-/-;hTDP1 cells + 20 nM CPT, ATP luminescence, 48 h | Potency, µM (doses to about 46.2 µM), hits mostly inhibitors | AID 686979, 2013 | actives 12% (n = 420,000); further: nearly all actives have a fitted effect of over 55% in size
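Cell growth measured by CellTiter-Glo luminescence after a minimum 48 h, 37 C compound exposure with 20 nM CPT in Tdp1-knockout DT40 cells stably expressing hTDP1, seeded 400/well; qHTS titration format.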
HT1080 IDH1KD tx = qHTS for induction of synthetic lethality in tumor cells producing 2HG: qHTS for the HT-1080-IDH1KD cell line. Potency, µM (doses to about 46.1 µM), actives largely listed as cytotoxic. HT-1080 IDH1 knockdown viability, ATP luminescence, 48 h. actives 2% (n = 360,000). AID 686971, 2013
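After a 2 h attachment period, IDH1KD HT-1080 cells took pin-transferred compound for 48 h at 37 °C; ATP-based luminescence after 10 min room-temperature reagent incubation reported viability.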
Of the large screens only hits and unclear results are named; the others gave an inactive call; ! = a repeat was not active. Unless noted, the call rests on the fitted dose curve; in most records, active means well fitted curve in the direction sought with a large enough effect; inconclusive means small, poorly fitted or top-dose-only effect, or another doubt; inactive means no such curve, though single readings can be large; an effect the other way counts as inactive or inconclusive.

COc1ccccc1-c1nc(NCCN2CCOCC2)c2ccccc2n1	none (no result: IL1B secr inh, HT1080-NT tox, HT1080 IDH1KD tx)
Cc1ccc(OCCn2cc(Br)c(=O)[nH]c2=O)cc1	none
COC(=O)C1=CN(c2ccc(OC)cc2)C=C(C(=O)OC)C1c1ccc(C)c([N+](=O)[O-])c1	TDP1 cell noCPT 21µM, TDP1 cell CPT inconclusive
COc1ccc(/C=C/C(=O)Nc2ccc(C(C)=O)cc2)cc1S(=O)(=O)N1CCOCC1	none
CCOC(=O)c1oc2cc(O)cc(O)c2c(=O)c1OCc1ccccc1	TDP1 cell noCPT 16µM, TDP1 cell CPT 18µM
CCOC(=O)Oc1ccc2oc(C)c(C(=O)OCCOC)c2c1	none
CC1CN(c2nc3ccccc3nc2SCC(=O)Nc2cccc(C(F)(F)F)c2)CC(C)O1 (stereo unspecified)	TDP1 cell noCPT 26µM, HT1080-NT tox inconclusive, TDP1 cell CPT 15µM
Cc1c(O)ccc2c(CN3CCN(C/C=C/c4ccccc4)CC3)cc(=O)oc12	IL1B secr inh -76.7, TDP1 cell noCPT inconclusive, HT1080-NT tox inconclusive, TDP1 cell CPT inconclusive, HT1080 IDH1KD tx inconclusive
CCOc1ccc(N(CC)S(=O)(=O)N2CCCC(C(=O)Nc3cc(Cl)ccc3C)C2)cc1 (stereo unspecified)	TDP1 cell noCPT 16.4µM, TDP1 cell CPT 20.6µM (no result: IL1B secr inh, HT1080-NT tox, HT1080 IDH1KD tx)
Cn1c(=O)c2c(ncn2CCOc2ccc(Br)cc2)n(C)c1=O	TDP1 cell noCPT 16µM, TDP1 cell CPT inconclusive
Oc1c(Cl)cc(Cl)cc1/C=N/c1nccs1	TDP1 cell noCPT inconclusive, TDP1 cell CPT 26µM
CCOC(=O)c1cc2c(=O)n3cccc(C)c3nc2n(CCCOC)c1=NC(=O)c1cccnc1	IL1B secr inh inconclusive, TDP1 cell noCPT 23.1µM
COc1cc(C(=O)N(C)CCOc2ccccc2)ccc1OCC(=O)Nc1cccc(C(F)(F)F)c1	IL1B secr inh -73, TDP1 cell noCPT 16µM, HT1080-NT tox inconclusive, TDP1 cell CPT 26µM
O=C(NCc1cccnc1)c1cc(-c2cccs2)on1	TDP1 cell noCPT inconclusive, TDP1 cell CPT 13µM
CCN(CC)C(=O)c1sc(NC(=O)C(C)Sc2nc(-c3ccccc3)cc(C(F)(F)F)n2)c(C(=O)OC)c1C (stereo unspecified)	TDP1 cell noCPT 7.3µM, TDP1 cell CPT 7.3µM (no result: IL1B secr inh, HT1080-NT tox, HT1080 IDH1KD tx)
CCOCCCn1c(=NC(=O)c2cccnc2)c(C(=O)OCC)cc2c(=O)n3ccccc3nc21	TDP1 cell noCPT inconclusive, TDP1 cell CPT inconclusive
CCCCCn1c(=NC(=O)c2ccco2)c(C(=O)OCC)cc2c(=O)n3ccccc3nc21	IL1B secr inh -74.1!, TDP1 cell noCPT 14.6µM, TDP1 cell CPT 16.4µM
CC(C)(C)OC(=O)N1CCCC(C(=O)Nc2cccc(C(=O)N3CCCCC3)c2)C1 (stereo unspecified)	none
COc1cccc(N2CCN(C(=O)c3cc4c(=O)n(Cc5cccs5)ccc4nc3C)CC2)c1	TDP1 cell noCPT inconclusive, TDP1 cell CPT 23.1µM (no result: IL1B secr inh, HT1080-NT tox, HT1080 IDH1KD tx)
CN(C)C(=O)CCc1ccc2c3c([nH]c2c1)[C@]1(C)[C@@H](C(=O)N2CCCCC2)C[C@H](CC(=O)NCc2ccco2)C(=O)N1CC3	none
CC(C)c1onc(C(=O)N(C)Cc2ccccc2)c1[N+](=O)[O-]	none
COc1cccc(/C=N/NC(=O)CSc2nnc(C)n2-c2ccccc2)c1O	TDP1 cell noCPT inconclusive, HT1080-NT tox inconclusive, TDP1 cell CPT inconclusive, HT1080 IDH1KD tx 13µM
CCCCCCCCCc1conc1C(=O)/C=C/c1oc2c(c1C)CCC(C)C2 (stereo unspecified)	TDP1 cell noCPT 14.6µM, HT1080-NT tox inconclusive, TDP1 cell CPT 20.6µM, HT1080 IDH1KD tx inconclusive
COc1cccc(NC(=O)c2ccc(NCCCN3CCC(C)CC3)c([N+](=O)[O-])c2)c1	IL1B secr inh -65, TDP1 cell noCPT 16µM, HT1080-NT tox inconclusive, TDP1 cell CPT inconclusive, HT1080 IDH1KD tx inconclusive
CCn1ccc2c(OCC(=O)NCc3ccccc3)cccc2c1=O	TDP1 cell noCPT inconclusive (no result: IL1B secr inh, HT1080-NT tox, HT1080 IDH1KD tx)
N#CC1=C(SCc2ccccc2)NC(=O)CC1c1ccco1 (stereo unspecified)	none
